CRFR2-BP ag – agonists of CRF-BP/CRF-R2 complex, primary screen, cell-based, HEK293, calcium dye fluorescence, uHTS; activation, % at 13.2 µM; CRF-binding protein / CRF receptor 2 complex (human); actives 0.46% (n = 350,000); calcium dye fluorescence (FLIPR); percent of saturating CRF peptide response;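 active = activation of at least 50%, plus an integration ratio under a set limit after plate pattern correction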;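 note: plate controls were neutral control wells without compound for no effect and CRF at EC100 for full effect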
NR3A LBD binder – binders of NR3A ligand-binding domain, primary screen, biophysical, differential scanning fluorimetry, uHTS. Glutamate receptor ionotropic, NMDA 3A (GRIN3A) ligand-binding domain. NR3A LBD differential scanning fluorimetry, Tm shift; 0% = protein alone, 100% = glycine-bound protein. Tm shift relative to glycine control, % at 25 µM. actives 2.5% (n = 340,000). AID 1259313, 2017;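 active = melting temperature shift of at least 10% of the positive control shift, at one fixed dose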
TMEM16A inh – TMEM16A chloride channel inhibitors, primary screen, cell-based, HTS; Anoctamin-1 (Mus musculus), Q8BHY3; HEK293 TMEM16A/YFP iodide influx fluorescence, ionomycin; normalized B-score (activity score, 25-100; higher = stronger inhibition) at 10 µM; actives 1.2% (n = 310,000);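 active = ratio plate-corrected score three or more library SD toward inhibition, starting fluorescence score within five deviations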;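 note: score derived from kinetic fluorescence span divided by baseline fluorescence per well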
Target sequence (Q8BHY3 whole entry, looked up): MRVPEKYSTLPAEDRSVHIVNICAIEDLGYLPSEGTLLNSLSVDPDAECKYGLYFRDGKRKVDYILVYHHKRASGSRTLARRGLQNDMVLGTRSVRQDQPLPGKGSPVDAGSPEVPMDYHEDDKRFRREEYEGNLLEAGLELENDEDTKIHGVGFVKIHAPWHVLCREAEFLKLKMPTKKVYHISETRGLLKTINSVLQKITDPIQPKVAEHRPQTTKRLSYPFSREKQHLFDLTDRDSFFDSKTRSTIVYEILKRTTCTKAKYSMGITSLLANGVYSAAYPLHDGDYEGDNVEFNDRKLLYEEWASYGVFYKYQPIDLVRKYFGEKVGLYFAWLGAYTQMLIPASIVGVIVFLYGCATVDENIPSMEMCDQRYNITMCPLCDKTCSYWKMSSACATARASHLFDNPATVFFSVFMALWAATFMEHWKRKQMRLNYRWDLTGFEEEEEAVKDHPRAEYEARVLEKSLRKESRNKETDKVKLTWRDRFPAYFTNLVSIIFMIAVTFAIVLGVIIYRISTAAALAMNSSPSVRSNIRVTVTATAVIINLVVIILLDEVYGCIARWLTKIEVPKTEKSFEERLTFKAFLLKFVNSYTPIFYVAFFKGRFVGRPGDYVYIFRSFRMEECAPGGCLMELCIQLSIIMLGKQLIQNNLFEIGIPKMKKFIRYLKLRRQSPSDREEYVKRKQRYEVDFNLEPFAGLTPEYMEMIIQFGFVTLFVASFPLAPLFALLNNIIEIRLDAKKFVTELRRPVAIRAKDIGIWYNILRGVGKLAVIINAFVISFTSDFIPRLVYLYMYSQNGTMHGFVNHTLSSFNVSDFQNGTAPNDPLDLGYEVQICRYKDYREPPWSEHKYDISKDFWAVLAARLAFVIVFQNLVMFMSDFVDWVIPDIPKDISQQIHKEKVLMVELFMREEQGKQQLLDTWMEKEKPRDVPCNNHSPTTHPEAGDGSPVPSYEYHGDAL
CRFBP-R2 block – antagonists of CRF-BP/CRF-R2 complex, primary screen, cell-based, HEK293, calcium dye fluorescence, uHTS. CRF-induced calcium fluorescence. inhibition, % at 11.8 µM. actives 0.59% (n = 350,000). AID 588475, 2011;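 active = inhibition of the ligand-induced calcium signal above about 50% at the single tested concentration, limit read from the data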
MPTP inh – mitochondrial permeability transition pore inhibitors, primary screen, biochemical, isolated mouse mitochondria, absorbance. Ca2+ swelling absorbance, 30 min. inhibition, % at 10 µM. actives 1.4% (n = 360,000). AID 602449, 2012;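 active = inhibition of 50% or more, scaled per plate between neutral and stimulator controls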;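 note: 0% = DMSO wells given calcium and 100% = 1 mM EGTA wells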
ANO1 activ – TMEM16A chloride channel activators or potentiators, primary screen, cell-based, HTS; HEK293 TMEM16A/YFP-H148Q/I152L, iodide quench fluorescence; stronger effect = lower value; B-score at 10 µM; actives 0.3% (n = 340,000);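 active = fluorescence-ratio B-score plate-corrected deviation score at least 3 library SD below zero, with starting fluorescence score within 5 deviations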;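 note: channel opened by trigger with iodide after compound preincubation; score built on the fluorescence ratio of max minus min over baseline; more negative score means more quench and so TMEM16A activation or potentiation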
An asterisk follows results filed as active; i = inactive; . = not tested or not shown. Rows were chosen to be rich in hits. Some 5.1% of all compounds tested hit in one or more screens of this group.

SMILES | CRFR2-BP ag | NR3A LBD binder | TMEM16A inh | CRFBP-R2 block | MPTP inh | ANO1 activ
C/C(=N\Nc1cc(C)nc(-c2ccccc2O)n1)c1ccccc1O | 0.1 | 26.2* | i | -12.5 | 25.3 | i
CCc1sc(C(=O)N2CCN(c3ccc(F)cc3)CC2)cc1C | 0.6 | 3.5 | i | 2.1 | -2.2 | i
COc1cccc(Oc2ccc(OC)cc2C(=O)O)c1 | 3.6 | 0.5 | i | 74.1* | -0.2 | i
Nc1nc(-c2ccccc2)cn1N | -1.0 | 11.0* | i | -1.3 | -4.6 | i
O=C(NNC(=O)c1cc(-c2ccc(Cl)c(Cl)c2)nc2ccccc12)Nc1ccccc1 | 1.6 | 28.7* | i | 3.1 | -1.5 | i
COc1ccc(S(=O)(=O)N2CCc3ccccc3C2)cc1OC | 0.9 | 14.2* | i | 8.1 | 0.0 | i
COc1cccc2sc(N(CCCN(C)C)C(=O)c3ccc(S(=O)(=O)N4CCc5ccccc5C4)cc3)nc12 | -0.3 | 0.6 | i | -8.3 | -0.2 | i
O=C(Cc1ccccc1[N+](=O)[O-])NCc1ccc(Cl)cc1 | -0.2 | 4.5 | i | 24.1 | -3.4 | i
Cc1noc(C)c1NC(=O)N(C)C[C@@H]1Oc2ncc(Br)cc2C(=O)N([C@@H](C)CO)C[C@@H]1C | 0.2 | . | . | -5.7 | -0.3 | .
Cn1ccc2c(-c3ccc4c(c3)OCCO4)cc3c(c21)C1CCC3C1 (configuration not stated) | . | . | . | . | 0.9 | .
CSC1=NNC(c2ccc(C(C)(C)C)cc2)=NN1 | 0.7 | -0.4 | i | 2.5 | 1.4 | i
FC(F)(F)c1nnc2sc(-c3cccs3)nn12 | -0.8 | -2.8 | i | 52.0* | -0.2 | i
CC(CO)NS(=O)(=O)c1cccc(Cl)c1F (configuration not stated) | -0.2 | . | . | -7.7 | -0.4 | .
CCN(CC)c1ccc(C(=C2C=CC(=[N+](CC)CC)C=C2)c2ccccc2)cc1 | 90.5* | -88.4 | . | -9.5 | -9.4 | -12.5*
CCOC(=O)c1c(NC(=O)c2ccncc2)sc(C)c1C | 1.2 | 0.3 | i | -15.3 | -0.3 | i
CCc1ccc(NC(=O)c2ccc(NC3=NC4CS(=O)(=O)CC4S3)cc2)cc1 (configuration not stated) | 1.1 | 12.7* | i | -9.8 | 0.3 | i
O=C(C=C1CCN(c2ncc(C(F)(F)F)cc2Cl)CC1)NNC(=O)Nc1ccccc1 | 3.3 | -9.8 | i | 2.0 | 9.4 | i
N#C/C(=C\c1ccc(O)c(O)c1)C(=O)NCCc1ccccc1 | -1.6 | -11.9 | i | -4.9 | 1.6 | i
CN1C2CCC1/C(=C/c1cccn1C)C(=O)/C2=C\c1cccn1C | 237.3* | -5.4 | i | -267.9 | 5.2 | i
C=CCNC(=O)c1cc2c(=O)n3ccccc3nc2s1 | -1.2 | 1.2 | i | 5.3 | 0.4 | i
CS(=O)(=O)N1CCN(c2ccccc2NC(=O)c2cc(Br)ccc2Cl)CC1 | 0.9 | 0.2 | i | 4.0 | 0.2 | i
Cc1ccc(C)c(N(CC(=O)Nc2ccc(-c3nc4ccc(C)cc4s3)cc2)S(C)(=O)=O)c1 | 0.8 | 23.5* | i | -44.2 | 3.3 | i
CCCNC(=O)C(Cc1ccc(C(F)(F)F)cc1)NC(=O)c1ccc(C#N)cc1 (configuration not stated) | -1.3 | 0.2 | . | 3.5 | -1.6 | i
CCOC(=O)c1c(C)[nH]c(C)c1C(=O)CSc1nc2ccccc2c(=O)n1-c1ccc(CC)cc1 | -0.7 | 2.4 | i | 5.6 | 5.8 | i
CCCNC(=O)C[C@H]1C[C@H]2c3cc(NC(=O)Nc4ccc(F)cc4)ccc3O[C@H]2[C@@H](CO)O1 | 1.8 | . | . | -26.0 | -0.3 | .
O=C(NCC(c1cccnc1)N1CCN(c2ccccc2F)CC1)OCc1ccccc1 (configuration not stated) | -0.8 | 11.7* | i | -14.2 | -2.4 | i
O=C(Nn1c(C2CCCCC2)nc2ccccc2c1=O)c1cc(Cl)ccc1[N+](=O)[O-] | -1.7 | -4.0 | i | -35.7 | 8.2 | i
Cc1cccc(N(C)C(=O)c2cc(S(=O)(=O)N3CCCC3)cn2C)c1 | -2.8 | 1.7 | i | 22.7 | -0.7 | i
Cc1ccc(OCC(=O)N(Cc2ccc(N(C)C)cc2)C2CCS(=O)(=O)C2)cc1 (configuration not stated) | 1.1 | 17.2* | i | -5.1 | -4.2 | i
